# The whole screen tested about 5,500 compounds, of which about 2,000 (36%) were called active. About 18% were inconclusive and are not listed. Some of the results follow. Unmarked numbers belong to inactive results. Cut-off read from the data, not from the text of the source: active = normalized growth mostly below about 0.91 (no sharp cut-off); inconclusive = no clear call, values can overlap the other calls; inactive = mostly above about 0.92.
# Assay: chemical genetic growth profiling, strain panel (AID 1159580);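 note: tested at 20 µM; growth read once vehicle control cultures reached saturation at 30 °C; 1 = growth at the plate median or of vehicle wells; lower values mean less growth of the strain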
# Conditions: growth OD
structure (smiles),measurement,setting,value
CC1(C)C(C(Cl)Cl)C2(Cl)C(Cl)C(Cl)C1(Cl)C2(Cl)Cl (centres undefined),normalized growth,"S. cerevisiae deletion strains, locus YJR043C, strain POL32, stronger effect = lower value",0.978
same,normalized growth,"S. cerevisiae deletion strains, locus YJR075W, strain HOC1, stronger effect = lower value",0.985
same,normalized growth,"S. cerevisiae deletion strains, locus YKL009W, strain mrt4, stronger effect = lower value",0.965
same,normalized growth,"S. cerevisiae deletion strains, locus YKL068W, stronger effect = lower value",0.983
same,normalized growth,"S. cerevisiae deletion strains, locus YKL085W, strain MDH1 (second series), stronger effect = lower value",0.973
same,normalized growth,"S. cerevisiae deletion strains, locus YKL085W, strain MDH1, stronger effect = lower value",0.973
same,normalized growth,"S. cerevisiae deletion strains, locus YKL160W, strain elf1, stronger effect = lower value",0.969
same,normalized growth,"S. cerevisiae deletion strains, locus YKL190W, strain CNB1, stronger effect = lower value",0.997
same,normalized growth,"S. cerevisiae deletion strains, locus YKR001C, strain vps1, stronger effect = lower value",0.964
same,normalized growth,"S. cerevisiae deletion strains, locus YKR026C, strain gcn3, stronger effect = lower value",0.989
same,normalized growth,"S. cerevisiae deletion strains, locus YKR091W, strain srl3, stronger effect = lower value",0.985
same,normalized growth,"S. cerevisiae deletion strains, locus YLL001W, strain dnm1, stronger effect = lower value",0.994
same,normalized growth,"S. cerevisiae deletion strains, locus YLL026W, stronger effect = lower value",0.981
same,normalized growth,"S. cerevisiae deletion strains, locus YLL041C, strain sdh2, stronger effect = lower value",0.989
same,normalized growth,"S. cerevisiae deletion strains, locus YLR027C, strain aat2, stronger effect = lower value",0.97
same,normalized growth,"S. cerevisiae deletion strains, locus YLR039C, strain RIC1, stronger effect = lower value",0.883
same,normalized growth,"S. cerevisiae deletion strains, locus YLR058C, strain SHM2, stronger effect = lower value",0.983
same,normalized growth,"S. cerevisiae deletion strains, locus YLR102C, strain apc9, stronger effect = lower value",0.979
same,normalized growth,"S. cerevisiae deletion strains, locus YLR221C, strain rsa3, stronger effect = lower value",0.961
same,normalized growth,"S. cerevisiae deletion strains, locus YLR258W, strain gsy2, stronger effect = lower value",0.975
same,normalized growth,"S. cerevisiae deletion strains, locus YLR262C, strain YPT6 (second series), stronger effect = lower value",0.817 (active)
same,normalized growth,"S. cerevisiae deletion strains, locus YLR262C, strain YPT6, stronger effect = lower value",0.884
same,normalized growth,"S. cerevisiae deletion strains, locus YLR268W, strain sec22, stronger effect = lower value",0.97
same,normalized growth,"S. cerevisiae deletion strains, locus YLR320W, strain mms22, stronger effect = lower value",0.878
same,normalized growth,"S. cerevisiae deletion strains, locus YLR330W, strain CHS5, stronger effect = lower value",0.991
same,normalized growth,"S. cerevisiae deletion strains, locus YLR342W, strain FKS1 (second series), stronger effect = lower value",0.913
same,normalized growth,"S. cerevisiae deletion strains, locus YLR342W, strain FKS1, stronger effect = lower value",0.964
same,normalized growth,"S. cerevisiae deletion strains, locus YLR357W, strain rsc2, stronger effect = lower value",0.993
same,normalized growth,"S. cerevisiae deletion strains, locus YLR370C, strain arc18, stronger effect = lower value",0.991
same,normalized growth,"S. cerevisiae deletion strains, locus YLR371W, strain rom2, stronger effect = lower value",0.968
same,normalized growth,"S. cerevisiae deletion strains, locus YLR384C, strain iki3, stronger effect = lower value",0.974
same,normalized growth,"S. cerevisiae deletion strains, locus YLR418C, strain cdc73, stronger effect = lower value",0.879
same,normalized growth,"S. cerevisiae deletion strains, locus YML016C, strain PPZ1, stronger effect = lower value",0.986
same,normalized growth,"S. cerevisiae deletion strains, locus YML032C, strain rad52, stronger effect = lower value",0.956
same,normalized growth,"S. cerevisiae deletion strains, locus YML120C, strain ndi1, stronger effect = lower value",0.983
same,normalized growth,"S. cerevisiae deletion strains, locus YML124C, strain tub3, stronger effect = lower value",0.976
same,normalized growth,"S. cerevisiae deletion strains, locus YMR058W, strain fet3, stronger effect = lower value",0.991
same,normalized growth,"S. cerevisiae deletion strains, locus YMR078C, strain ctf18, stronger effect = lower value",0.953
same,normalized growth,"S. cerevisiae deletion strains, locus YMR125W, strain sto1, stronger effect = lower value",0.995
same,normalized growth,"S. cerevisiae deletion strains, locus YMR129W, stronger effect = lower value",0.972
same,normalized growth,"S. cerevisiae deletion strains, locus YMR205C, strain PFK2, stronger effect = lower value",0.883
same,normalized growth,"S. cerevisiae deletion strains, locus YMR223W, strain ubp8, stronger effect = lower value",0.963
same,normalized growth,"S. cerevisiae deletion strains, locus YMR231W, strain pep5, stronger effect = lower value",0.977
same,normalized growth,"S. cerevisiae deletion strains, locus YMR263W, strain SAP30, stronger effect = lower value",0.988
same,normalized growth,"S. cerevisiae deletion strains, locus YMR307W, strain GAS1, stronger effect = lower value",0.967
same,normalized growth,"S. cerevisiae deletion strains, locus YNL067W, strain RPL9B, stronger effect = lower value",0.993
same,normalized growth,"S. cerevisiae deletion strains, locus YNL071W, strain lat1, stronger effect = lower value",0.834 (active)
same,normalized growth,"S. cerevisiae deletion strains, locus YNL128W, strain TEP1, stronger effect = lower value",0.992
same,normalized growth,"S. cerevisiae deletion strains, locus YNL153C, strain GIM3, stronger effect = lower value",0.988
same,normalized growth,"S. cerevisiae deletion strains, locus YNL209W, strain ssb2, stronger effect = lower value",0.979
same,normalized growth,"S. cerevisiae deletion strains, locus YNL233W, strain BNI4, stronger effect = lower value",0.999
same,normalized growth,"S. cerevisiae deletion strains, locus YNL248C, strain rpa49, stronger effect = lower value",0.99
same,normalized growth,"S. cerevisiae deletion strains, locus YNL250W, strain rad50, stronger effect = lower value",0.95
same,normalized growth,"S. cerevisiae deletion strains, locus YNL271C, strain bni1, stronger effect = lower value",0.975
same,normalized growth,"S. cerevisiae deletion strains, locus YNL298W, strain CLA4, stronger effect = lower value",0.958
same,normalized growth,"S. cerevisiae deletion strains, locus YNL307C, strain MCK1, stronger effect = lower value",0.778 (active)
same,normalized growth,"S. cerevisiae deletion strains, locus YNL322C, strain KRE1 (second series), stronger effect = lower value",0.979
same,normalized growth,"S. cerevisiae deletion strains, locus YNL322C, strain KRE1, stronger effect = lower value",0.987
same,normalized growth,"S. cerevisiae deletion strains, locus YNR049C, strain mso1, stronger effect = lower value",0.985
same,normalized growth,"S. cerevisiae deletion strains, locus YNR052C, strain pop2, stronger effect = lower value",0.963
same,normalized growth,"S. cerevisiae deletion strains, locus YOL006C, strain TOP1, stronger effect = lower value",0.926
same,normalized growth,"S. cerevisiae deletion strains, locus YOL012C, strain htz1",1.18
same,normalized growth,"S. cerevisiae deletion strains, locus YOL147C, strain pex11, stronger effect = lower value",0.973
same,normalized growth,"S. cerevisiae deletion strains, locus YOR001W, strain rrp6, stronger effect = lower value",0.995
same,normalized growth,"S. cerevisiae deletion strains, locus YOR061W, strain CKA2, stronger effect = lower value",0.992
same,normalized growth,"S. cerevisiae deletion strains, locus YOR069W, strain VPS5, stronger effect = lower value",0.985
same,normalized growth,"S. cerevisiae deletion strains, locus YOR070C, strain gyp1, stronger effect = lower value",0.991
same,normalized growth,"S. cerevisiae deletion strains, locus YOR080W, strain dia2, stronger effect = lower value",0.974
same,normalized growth,"S. cerevisiae deletion strains, locus YOR083W, strain WHI5, stronger effect = lower value",0.982
same,normalized growth,"S. cerevisiae deletion strains, locus YOR106W, strain vam3, stronger effect = lower value",0.95
same,normalized growth,"S. cerevisiae deletion strains, locus YOR136W, strain idh2, stronger effect = lower value",0.978
same,normalized growth,"S. cerevisiae deletion strains, locus YOR144C, strain elg1, stronger effect = lower value",0.967
same,normalized growth,"S. cerevisiae deletion strains, locus YOR184W, strain ser1, stronger effect = lower value",0.879
same,normalized growth,"S. cerevisiae deletion strains, locus YOR265W, strain rbl2, stronger effect = lower value",0.98
same,normalized growth,"S. cerevisiae deletion strains, locus YOR270C, strain vph1, stronger effect = lower value",0.922
same,normalized growth,"S. cerevisiae deletion strains, locus YOR290C, strain snf2, stronger effect = lower value",0.977
same,normalized growth,"S. cerevisiae deletion strains, locus YOR316C, strain cot1, stronger effect = lower value",0.973
same,normalized growth,"S. cerevisiae deletion strains, locus YPL051W, strain arl3, stronger effect = lower value",0.937
same,normalized growth,"S. cerevisiae deletion strains, locus YPL055C, strain LGE1, stronger effect = lower value",0.981
same,normalized growth,"S. cerevisiae deletion strains, locus YPL078C, strain atp4, stronger effect = lower value",0.988
same,normalized growth,"S. cerevisiae deletion strains, locus YPL106C, strain sse1, stronger effect = lower value",0.984
same,normalized growth,"S. cerevisiae deletion strains, locus YPL240C, strain hsp82, stronger effect = lower value",0.982
same,normalized growth,"S. cerevisiae deletion strains, locus YPL241C, strain CIN2, stronger effect = lower value",0.988
same,normalized growth,"S. cerevisiae deletion strains, locus YPR119W, strain clb2, stronger effect = lower value",0.973
same,normalized growth,"S. cerevisiae deletion strains, locus YPR141C, strain kar3, stronger effect = lower value",0.963
same,normalized growth,"S. cerevisiae deletion strains, locus YPR163C, strain tif3, stronger effect = lower value",0.946
same,normalized growth,"S. cerevisiae deletion strains, locus YPR167C, strain met16, stronger effect = lower value",0.978
same,normalized growth,"S. cerevisiae deletion strains, strain wtn01, stronger effect = lower value",0.966
same,normalized growth,"S. cerevisiae strains, strain wild type, stronger effect = lower value",0.986

# From PubChem BioAssay AID1159580 (chemical genetic matrix, 2015)
